According to the supplement of paper PMC10849652:
Targets with a hit are over-represented here; the source holds about 7,900 in all. About 0.6% of all pairs of compound and target were hits. Unmarked numbers belong to inactive results.

Assays:
Test in all cases: log2 fold change, soluble protein after heating vs DMSO (PISA); higher = thermal stabilisation; K562 cells, 10 uM, 30 min; active = over 0.2 and 3.5 SD of the protein, either way, in both replicates (recomputed)
[1] = compound: CS(=O)(=O)c1ccc(-c2cnc(N)c(C(=O)Nc3ccccc3)n2)cc1
Method in brief: (§1)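 Thermal stability values are relative to control samples and come from duplicates. They are expressed as log2 fold changes. For measurement, K562 cells (2×10^6 cells/mL) received 10 μM compound for 30 min, and aliquots were heated for 3 min over 48°C-58°C, pooled, and extracted at 4°C in PBS with 0.5% NP-40. Soluble protein, the supernatant after 21,000xg for 90 min, was quantified by TMTpro 16plex LC-MS/MS with equalised channel sums.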

crizotinib = compound: C[C@@H](Oc1cc(-c2cnn(C3CCNCC3)c2)cnc1N)c1c(Cl)ccc(F)c1Cl [crizotinib]
Method in brief: as §1

[2] = compound: C[C@@H]1COCCN1C2=NC(=NC(=C2)C3(CC3)S(=O)(=O)C)C4=C5C=CNC5=CC=C4
Method in brief: as §1

[3] = compound: C[C@H](C1=CC=C(C=C1)C(=O)NC2=C3C=CNC3=NC=C2)N
Method in brief: as §1

duvelisib = compound: C[C@H](Nc1ncnc2nc[nH]c12)c1cc2cccc(Cl)c2c(=O)n1-c1ccccc1 [duvelisib]
Method in brief: as §1

gandotinib = compound: Cc1cc(Nc2cc(CN3CCOCC3)c3nc(C)c(Cc4ccc(Cl)cc4F)n3n2)n[nH]1 [gandotinib]
Method in brief: as §1

tozasertib = compound: Cc1cc(Nc2cc(N3CCN(C)CC3)nc(Sc3ccc(NC(=O)C4CC4)cc3)n2)n[nH]1 [tozasertib]
Method in brief: as §1

[4] = compound: Cc1cc(SCc2sc(-c3ccc(C(F)(F)F)cc3)nc2C)ccc1OCC(=O)O
Method in brief: as §1

doramapimod = compound: Cc1ccc(-n2nc(C(C)(C)C)cc2NC(=O)Nc2ccc(OCCN3CCOCC3)c3ccccc23)cc1 [doramapimod]
Method in brief: as §1

ispinesib = compound: Cc1ccc(C(=O)N(CCCN)[C@@H](c2nc3cc(Cl)ccc3c(=O)n2Cc2ccccc2)C(C)C)cc1 [ispinesib]
Method in brief: as §1

Target: PPID (UniProt Q08752)
- log2 fold change [1]: 0.055
- log2 fold change (crizotinib): -0.102
- log2 fold change [2]: 0.046
- log2 fold change [3]: 0.071
- log2 fold change (duvelisib): -0.024
- log2 fold change (gandotinib): -0.145
- log2 fold change (tozasertib): 0.043
- log2 fold change [4]: 0.088
- log2 fold change (doramapimod): 0.007
- log2 fold change (ispinesib): -0.08

Target: PCTP (UniProt Q9UKL6)
- log2 fold change [1]: 0.094
- log2 fold change (crizotinib): -0.135
- log2 fold change [2]: 0.031
- log2 fold change [3]: 0.003
- log2 fold change (duvelisib): -0.039
- log2 fold change (gandotinib): 0.029
- log2 fold change (tozasertib): -0.042
- log2 fold change [4]: -0.033
- log2 fold change (doramapimod): -0.048
- log2 fold change (ispinesib): 0.015

Target: PSMD8 (UniProt P48556)
- log2 fold change [1]: 0.034
- log2 fold change (crizotinib): 0.011
- log2 fold change [2]: -0.053
- log2 fold change [3]: 0.156
- log2 fold change (duvelisib): -0.016
- log2 fold change (gandotinib): 0.002
- log2 fold change (tozasertib): 0.008
- log2 fold change [4]: 0.059
- log2 fold change (doramapimod): 0.028
- log2 fold change (ispinesib): 0.015

Target: PCNT (UniProt O95613)
- log2 fold change [1]: 0.119
- log2 fold change (crizotinib): 0.023
- log2 fold change [2]: 0.09
- log2 fold change [3]: 0.153
- log2 fold change (duvelisib): -0.003
- log2 fold change (gandotinib): 0.06
- log2 fold change (tozasertib): 0.032
- log2 fold change [4]: -0.006
- log2 fold change (doramapimod): -0.023
- log2 fold change (ispinesib): -0.099

Target: PDE4DIP isoform 4 (UniProt Q5VU43)
- log2 fold change [1]: -0.007
- log2 fold change (crizotinib): 0.02
- log2 fold change [2]: 0.134
- log2 fold change [3]: -0.002
- log2 fold change (duvelisib): 0.072
- log2 fold change (gandotinib): 0.106
- log2 fold change (tozasertib): -0.011
- log2 fold change [4]: 0.008
- log2 fold change (doramapimod): 0.01
- log2 fold change (ispinesib): -0.073

Target: PTP4A2 (UniProt Q12974)
- log2 fold change [1]: -0.001
- log2 fold change (crizotinib): 0.047
- log2 fold change [2]: 0.026
- log2 fold change [3]: -0.01
- log2 fold change (duvelisib): -0.057
- log2 fold change (tozasertib): 0.017
- log2 fold change [4]: 0.05
- log2 fold change (doramapimod): -0.047
- log2 fold change (ispinesib): 0.154

Target: PLCL1 (UniProt Q15111)
UniProt Q15111, sequence (Q15111 whole entry, looked up): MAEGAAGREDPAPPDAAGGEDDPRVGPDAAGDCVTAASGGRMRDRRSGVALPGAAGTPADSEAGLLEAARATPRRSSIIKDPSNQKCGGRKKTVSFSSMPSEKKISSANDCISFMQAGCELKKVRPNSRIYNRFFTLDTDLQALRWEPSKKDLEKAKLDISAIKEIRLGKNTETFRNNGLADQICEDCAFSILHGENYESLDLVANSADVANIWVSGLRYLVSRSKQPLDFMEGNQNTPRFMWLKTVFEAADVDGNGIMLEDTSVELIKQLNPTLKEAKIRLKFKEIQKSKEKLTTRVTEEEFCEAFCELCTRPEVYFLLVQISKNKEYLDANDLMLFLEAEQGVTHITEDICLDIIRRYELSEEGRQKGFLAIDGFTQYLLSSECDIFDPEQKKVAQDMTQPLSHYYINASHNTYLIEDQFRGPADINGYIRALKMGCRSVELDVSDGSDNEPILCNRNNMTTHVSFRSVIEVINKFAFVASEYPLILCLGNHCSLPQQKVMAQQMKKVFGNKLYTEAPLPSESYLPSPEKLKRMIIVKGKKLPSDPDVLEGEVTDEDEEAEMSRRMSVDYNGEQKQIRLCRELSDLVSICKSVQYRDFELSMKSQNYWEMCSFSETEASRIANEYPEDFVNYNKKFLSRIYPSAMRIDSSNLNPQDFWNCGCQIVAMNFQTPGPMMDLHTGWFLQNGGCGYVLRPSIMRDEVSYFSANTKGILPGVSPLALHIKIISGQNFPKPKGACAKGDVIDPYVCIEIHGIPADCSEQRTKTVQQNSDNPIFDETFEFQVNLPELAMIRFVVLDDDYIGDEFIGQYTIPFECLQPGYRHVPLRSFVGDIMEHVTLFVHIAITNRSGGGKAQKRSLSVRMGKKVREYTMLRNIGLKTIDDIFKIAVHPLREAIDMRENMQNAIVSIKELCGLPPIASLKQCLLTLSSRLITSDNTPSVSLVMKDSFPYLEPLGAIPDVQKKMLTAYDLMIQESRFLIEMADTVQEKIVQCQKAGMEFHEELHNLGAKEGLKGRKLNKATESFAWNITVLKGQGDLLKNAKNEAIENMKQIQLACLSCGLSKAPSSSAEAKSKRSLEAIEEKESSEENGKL
- log2 fold change [1]: 0.112
- log2 fold change (crizotinib): -0.03
- log2 fold change [2]: 0.074
- log2 fold change [3]: -0.263
- log2 fold change (gandotinib): -0.14
- log2 fold change (tozasertib): -0.015
- log2 fold change (doramapimod): -0.08
- log2 fold change (ispinesib): -0.162

Target: PLCB3 (UniProt Q01970)
UniProt Q01970, sequence (Q01970 whole entry, looked up): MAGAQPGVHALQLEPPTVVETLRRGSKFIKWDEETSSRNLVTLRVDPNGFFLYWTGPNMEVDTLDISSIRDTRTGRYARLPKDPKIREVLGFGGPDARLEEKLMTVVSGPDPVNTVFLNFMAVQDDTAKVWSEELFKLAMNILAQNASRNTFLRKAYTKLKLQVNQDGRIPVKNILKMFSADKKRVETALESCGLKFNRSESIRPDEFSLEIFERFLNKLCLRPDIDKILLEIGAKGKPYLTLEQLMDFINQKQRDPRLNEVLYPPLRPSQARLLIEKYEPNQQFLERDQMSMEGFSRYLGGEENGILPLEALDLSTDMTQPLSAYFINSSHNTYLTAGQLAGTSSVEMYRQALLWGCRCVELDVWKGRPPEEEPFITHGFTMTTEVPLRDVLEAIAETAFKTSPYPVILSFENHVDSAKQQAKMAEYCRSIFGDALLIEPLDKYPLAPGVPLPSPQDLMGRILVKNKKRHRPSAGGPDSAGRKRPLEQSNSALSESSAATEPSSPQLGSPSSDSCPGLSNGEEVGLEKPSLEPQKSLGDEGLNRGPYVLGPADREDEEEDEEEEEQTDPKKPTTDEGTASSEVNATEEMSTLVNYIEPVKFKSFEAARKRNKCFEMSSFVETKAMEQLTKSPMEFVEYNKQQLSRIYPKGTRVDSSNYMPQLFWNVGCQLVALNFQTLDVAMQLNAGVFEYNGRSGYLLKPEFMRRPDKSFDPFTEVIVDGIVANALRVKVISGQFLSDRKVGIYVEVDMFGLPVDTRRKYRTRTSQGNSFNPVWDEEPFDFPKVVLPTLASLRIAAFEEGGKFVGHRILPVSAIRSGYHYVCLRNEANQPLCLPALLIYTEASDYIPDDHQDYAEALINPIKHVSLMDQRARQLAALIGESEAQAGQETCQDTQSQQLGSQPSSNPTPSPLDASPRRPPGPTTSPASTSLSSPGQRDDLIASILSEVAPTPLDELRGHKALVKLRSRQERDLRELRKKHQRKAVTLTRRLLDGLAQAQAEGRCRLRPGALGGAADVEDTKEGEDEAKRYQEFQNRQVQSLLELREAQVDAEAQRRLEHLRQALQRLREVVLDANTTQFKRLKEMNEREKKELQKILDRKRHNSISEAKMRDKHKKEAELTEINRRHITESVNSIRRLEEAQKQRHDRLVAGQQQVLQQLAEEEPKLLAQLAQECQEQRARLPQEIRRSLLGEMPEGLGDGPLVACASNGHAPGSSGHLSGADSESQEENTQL
- log2 fold change [1]: 0
- log2 fold change (crizotinib): -0.07
- log2 fold change [2]: 0.014
- log2 fold change [3]: 0.013
- log2 fold change (duvelisib): 0.019
- log2 fold change (gandotinib): 0.031
- log2 fold change (tozasertib): 0.041
- log2 fold change [4]: 0.034
- log2 fold change (doramapimod): 0.014
- log2 fold change (ispinesib): -0.078

Target: PKM isoform 2 (UniProt P14618)
- log2 fold change [1]: -0.053
- log2 fold change (crizotinib): -0.033
- log2 fold change [2]: -0.154
- log2 fold change (duvelisib): -0.001
- log2 fold change (gandotinib): 0.131
- log2 fold change (tozasertib): 0.056
- log2 fold change [4]: 0.12
- log2 fold change (doramapimod): 0.029
- log2 fold change (ispinesib): 0.016

Target: POP1 (UniProt Q99575)
UniProt Q99575, sequence (Q99575 whole entry, looked up): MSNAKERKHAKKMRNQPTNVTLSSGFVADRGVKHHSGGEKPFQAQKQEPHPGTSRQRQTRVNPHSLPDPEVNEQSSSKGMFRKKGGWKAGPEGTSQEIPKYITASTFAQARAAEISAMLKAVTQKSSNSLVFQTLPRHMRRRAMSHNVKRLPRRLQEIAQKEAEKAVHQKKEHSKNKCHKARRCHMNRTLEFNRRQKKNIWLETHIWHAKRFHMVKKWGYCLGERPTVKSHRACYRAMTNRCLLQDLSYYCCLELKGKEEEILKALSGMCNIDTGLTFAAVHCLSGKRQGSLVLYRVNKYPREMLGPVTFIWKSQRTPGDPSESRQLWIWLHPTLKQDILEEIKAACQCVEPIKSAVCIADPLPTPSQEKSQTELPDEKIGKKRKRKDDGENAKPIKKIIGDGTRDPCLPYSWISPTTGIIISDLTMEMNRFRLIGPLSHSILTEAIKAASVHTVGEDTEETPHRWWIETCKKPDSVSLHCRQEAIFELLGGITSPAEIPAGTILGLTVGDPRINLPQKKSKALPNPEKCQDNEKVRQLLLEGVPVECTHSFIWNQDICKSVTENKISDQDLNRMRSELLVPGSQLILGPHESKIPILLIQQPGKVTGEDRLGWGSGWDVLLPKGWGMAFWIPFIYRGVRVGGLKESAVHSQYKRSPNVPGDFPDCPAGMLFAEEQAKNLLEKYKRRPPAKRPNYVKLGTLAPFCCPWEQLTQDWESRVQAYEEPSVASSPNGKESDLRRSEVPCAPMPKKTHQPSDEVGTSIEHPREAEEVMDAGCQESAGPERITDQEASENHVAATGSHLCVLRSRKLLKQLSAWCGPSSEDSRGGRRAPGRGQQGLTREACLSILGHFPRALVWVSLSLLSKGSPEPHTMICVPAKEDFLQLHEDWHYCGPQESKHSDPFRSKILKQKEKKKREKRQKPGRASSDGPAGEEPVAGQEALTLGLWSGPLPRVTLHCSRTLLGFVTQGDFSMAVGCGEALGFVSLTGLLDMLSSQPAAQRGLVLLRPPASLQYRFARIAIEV
- log2 fold change [1]: -0.034
- log2 fold change (crizotinib): 0.02
- log2 fold change [2]: -0.023
- log2 fold change [3]: -0.05
- log2 fold change (duvelisib): -0.005
- log2 fold change (gandotinib): 0.012
- log2 fold change (tozasertib): 0.009
- log2 fold change [4]: -0.041
- log2 fold change (doramapimod): 0.016
- log2 fold change (ispinesib): 0.039

Target: PYGL (UniProt P06737)
- log2 fold change [1]: -0.122
- log2 fold change (crizotinib): 0.003
- log2 fold change [2]: 0.026
- log2 fold change [3]: -0.019
- log2 fold change (duvelisib): 0.03
- log2 fold change (gandotinib): 0.013
- log2 fold change (tozasertib): -0.022
- log2 fold change [4]: -0.023
- log2 fold change (doramapimod): 0.001
- log2 fold change (ispinesib): 0.015

Target: PNN (UniProt Q9H307)
UniProt Q9H307, sequence (Q9H307 whole entry, looked up): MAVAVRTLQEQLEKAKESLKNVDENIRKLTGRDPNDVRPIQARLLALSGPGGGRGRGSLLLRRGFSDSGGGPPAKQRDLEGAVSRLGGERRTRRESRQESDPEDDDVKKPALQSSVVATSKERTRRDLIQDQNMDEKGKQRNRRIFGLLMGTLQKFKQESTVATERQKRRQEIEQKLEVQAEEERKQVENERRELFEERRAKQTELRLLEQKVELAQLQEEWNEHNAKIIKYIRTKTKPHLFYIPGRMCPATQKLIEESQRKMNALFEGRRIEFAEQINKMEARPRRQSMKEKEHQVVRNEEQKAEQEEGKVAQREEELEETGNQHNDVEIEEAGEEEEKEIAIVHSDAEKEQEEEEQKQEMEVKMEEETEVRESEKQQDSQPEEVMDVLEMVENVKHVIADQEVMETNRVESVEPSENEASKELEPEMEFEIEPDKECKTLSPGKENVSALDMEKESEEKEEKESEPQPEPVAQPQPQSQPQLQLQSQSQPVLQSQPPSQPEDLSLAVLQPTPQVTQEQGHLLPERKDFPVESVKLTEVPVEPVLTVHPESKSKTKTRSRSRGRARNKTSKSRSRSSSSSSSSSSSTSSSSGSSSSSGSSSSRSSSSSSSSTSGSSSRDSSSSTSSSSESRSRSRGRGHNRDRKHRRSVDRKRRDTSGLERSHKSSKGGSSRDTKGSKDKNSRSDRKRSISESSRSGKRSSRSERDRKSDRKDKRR
- log2 fold change [1]: -0.043
- log2 fold change (crizotinib): -0.154
- log2 fold change [2]: 0.022
- log2 fold change [3]: -0.05
- log2 fold change (duvelisib): 0.034
- log2 fold change (gandotinib): 0.012
- log2 fold change [4]: -0.003
- log2 fold change (doramapimod): -0.032
- log2 fold change (ispinesib): -0.08

Target: PHC3 isoform 7 (UniProt Q8NDX5)
- log2 fold change [1]: -0.068
- log2 fold change (crizotinib): -0.194
- log2 fold change [2]: 0.317
- log2 fold change [3]: 0.073
- log2 fold change (doramapimod): 0.131

Target: POLR2C (UniProt P19387)
- log2 fold change [1]: 0.019
- log2 fold change (crizotinib): 0.127
- log2 fold change [2]: -0.062
- log2 fold change [3]: 0.163
- log2 fold change (duvelisib): 0.032
- log2 fold change (tozasertib): 0.017
- log2 fold change [4]: 0.113
- log2 fold change (doramapimod): 0.012
- log2 fold change (ispinesib): 0.034

Target: PRKAA1 isoform 2 (UniProt Q13131)
UniProt Q13131, sequence (Q13131 whole entry, looked up): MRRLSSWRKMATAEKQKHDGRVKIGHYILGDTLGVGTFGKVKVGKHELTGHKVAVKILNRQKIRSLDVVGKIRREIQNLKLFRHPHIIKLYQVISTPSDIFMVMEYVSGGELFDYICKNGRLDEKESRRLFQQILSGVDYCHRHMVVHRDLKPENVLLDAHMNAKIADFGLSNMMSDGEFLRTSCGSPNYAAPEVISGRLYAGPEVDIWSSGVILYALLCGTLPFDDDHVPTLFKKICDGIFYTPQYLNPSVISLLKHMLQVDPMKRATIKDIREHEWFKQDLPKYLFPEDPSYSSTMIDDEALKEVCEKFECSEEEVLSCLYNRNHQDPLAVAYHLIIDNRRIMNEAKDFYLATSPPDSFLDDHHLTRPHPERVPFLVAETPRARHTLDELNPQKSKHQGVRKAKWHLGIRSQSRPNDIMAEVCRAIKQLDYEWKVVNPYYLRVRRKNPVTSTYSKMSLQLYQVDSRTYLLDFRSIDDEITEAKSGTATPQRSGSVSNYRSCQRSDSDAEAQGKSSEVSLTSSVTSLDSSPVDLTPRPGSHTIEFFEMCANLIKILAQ
- log2 fold change [1]: 0
- log2 fold change (crizotinib): -0.156
- log2 fold change [2]: -0.007
- log2 fold change [3]: -0.011
- log2 fold change (duvelisib): 0.055
- log2 fold change (gandotinib): -0.235 (active)
- log2 fold change (tozasertib): -0.044
- log2 fold change [4]: -0.036
- log2 fold change (doramapimod): -0.019
- log2 fold change (ispinesib): -0.003

Target: PPIL2 (UniProt Q13356)
- log2 fold change [1]: 0.029
- log2 fold change (crizotinib): 0.027
- log2 fold change [2]: 0.061
- log2 fold change [3]: -0.012
- log2 fold change (duvelisib): 0.121
- log2 fold change (gandotinib): -0.081
- log2 fold change (tozasertib): 0.039
- log2 fold change [4]: 0.131
- log2 fold change (doramapimod): -0.079
- log2 fold change (ispinesib): 0.037

Target: PSMD9 (UniProt O00233)
- log2 fold change [1]: -0.041
- log2 fold change (crizotinib): -0.069
- log2 fold change [2]: 0.022
- log2 fold change [3]: -0.059
- log2 fold change (duvelisib): 0.038
- log2 fold change (gandotinib): -0.018
- log2 fold change (tozasertib): -0.03
- log2 fold change [4]: -0.026
- log2 fold change (doramapimod): 0.001
- log2 fold change (ispinesib): 0.016

Target: POLR2M (UniProt P0CAP2)
- log2 fold change [1]: 0.028
- log2 fold change (crizotinib): 0.074
- log2 fold change [2]: 0.097
- log2 fold change [3]: 0.044
- log2 fold change (duvelisib): 0.164
- log2 fold change (gandotinib): 0.141
- log2 fold change (tozasertib): -0.052
- log2 fold change [4]: 0.012
- log2 fold change (doramapimod): 0.013
- log2 fold change (ispinesib): -0.055

Target: PTGR2 (UniProt Q8N8N7)
UniProt Q8N8N7, sequence (Q8N8N7 whole entry, looked up): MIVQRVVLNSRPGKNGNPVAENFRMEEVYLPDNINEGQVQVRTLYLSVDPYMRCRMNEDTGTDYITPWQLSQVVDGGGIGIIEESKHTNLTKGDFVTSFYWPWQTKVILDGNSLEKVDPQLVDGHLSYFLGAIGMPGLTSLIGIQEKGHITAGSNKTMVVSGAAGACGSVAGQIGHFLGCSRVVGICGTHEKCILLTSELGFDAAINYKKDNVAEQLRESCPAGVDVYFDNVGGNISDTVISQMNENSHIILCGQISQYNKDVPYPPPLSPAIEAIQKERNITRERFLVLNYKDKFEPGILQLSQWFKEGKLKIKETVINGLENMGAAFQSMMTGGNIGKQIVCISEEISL
- log2 fold change [1]: 0.097
- log2 fold change (crizotinib): -0.075
- log2 fold change [2]: 0.045
- log2 fold change [3]: 0.112
- log2 fold change (duvelisib): 0.049
- log2 fold change (gandotinib): 0.192
- log2 fold change (tozasertib): 0
- log2 fold change [4]: -0.185
- log2 fold change (doramapimod): 0.223
- log2 fold change (ispinesib): 0.013

Target: PMM1 (UniProt Q92871)
- log2 fold change [1]: 0.051
- log2 fold change (crizotinib): 0.008
- log2 fold change [2]: 0.032
- log2 fold change [3]: 0.019
- log2 fold change (duvelisib): 0.07
- log2 fold change (gandotinib): -0.075
- log2 fold change (tozasertib): -0.114
- log2 fold change [4]: -0.011
- log2 fold change (doramapimod): 0.027
- log2 fold change (ispinesib): 0.026

Target: PSMA3 (UniProt P25788)
- log2 fold change [1]: 0.011
- log2 fold change (crizotinib): 0.052
- log2 fold change [2]: -0.012
- log2 fold change [3]: -0.117
- log2 fold change (duvelisib): -0.074
- log2 fold change (gandotinib): 0.054
- log2 fold change (tozasertib): 0.046
- log2 fold change [4]: 0.007
- log2 fold change (doramapimod): 0.018
- log2 fold change (ispinesib): -0.002

Target: PSMD3 (UniProt O43242)
- log2 fold change [1]: 0.058
- log2 fold change (crizotinib): 0.003
- log2 fold change [2]: -0.003
- log2 fold change [3]: 0.094
- log2 fold change (duvelisib): -0.028
- log2 fold change (gandotinib): 0.028
- log2 fold change (tozasertib): 0.033
- log2 fold change [4]: 0.047
- log2 fold change (doramapimod): 0.047
- log2 fold change (ispinesib): 0.013

Target: POLR2B (UniProt P30876)
- log2 fold change [1]: 0.041
- log2 fold change (crizotinib): 0.032
- log2 fold change [2]: 0.023
- log2 fold change [3]: 0.18
- log2 fold change (duvelisib): 0.025
- log2 fold change (gandotinib): 0.26 (active)
- log2 fold change (tozasertib): -0.014
- log2 fold change [4]: 0.03
- log2 fold change (doramapimod): -0.014
- log2 fold change (ispinesib): -0.048

Target: PKN2 (UniProt Q16513)
- log2 fold change [1]: 0.025
- log2 fold change (crizotinib): -0.191
- log2 fold change [2]: 0.067
- log2 fold change [3]: -0.057
- log2 fold change (duvelisib): 0.027
- log2 fold change (gandotinib): -0.058
- log2 fold change [4]: 0.133
- log2 fold change (doramapimod): 0.035
- log2 fold change (ispinesib): -0.028

Target: PDCD4 (UniProt Q53EL6)
- log2 fold change [1]: 0.096
- log2 fold change (crizotinib): 0.09
- log2 fold change [2]: 0.303
- log2 fold change [3]: 0.007
- log2 fold change (duvelisib): 0.133
- log2 fold change (gandotinib): -0.141
- log2 fold change (tozasertib): 0.126
- log2 fold change [4]: 0.066
- log2 fold change (doramapimod): -0.047
- log2 fold change (ispinesib): 0.039
